# Assay results as given in the supplement of paper PMC10338343.
# ± gives the standard deviation.
# What was measured:
# [1] = test system: MILI (PIWIL2) piRISC loaded with L1MC piRNA (26 nt); assay: pre-steady-state target cleavage rate (min^-1); guide: L1MC piRNA 5'p-UAACUAAAUACUAUGCAAGCUGUAGG; higher = faster piRNA-guided slicing of the target
# Method in brief: (§1)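 The pre-steady-state cleavage rate came from a burst-and-steady-state fit to pooled data from three Cleave-'n-Seq trials, in which uncleaved targets were sequenced and normalised to depth and to weakly complementary targets. Each reaction held 0.1 nM transcribed, DNA-blocked target RNA library and 1 nM active affinity-purified piRISC carrying one synthetic guide, with or without 500 nM GTSF1 partner protein, in HEPES–potassium acetate buffer at 33 °C for 0–8 or 0–960 min. k3 was capped at 0.0001 min^-1.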
# [2] = test system: EfPiwi piRISC loaded with L1MC piRNA (26 nt); assay: pre-steady-state target cleavage rate (min^-1); auxiliary factor: 500 nM Ephydatia muelleri Gtsf1; guide: L1MC piRNA 5'p-UAACUAAAUACUAUGCAAGCUGUAGG; MIWI and MILI are mouse PIWI proteins and EfPiwi is from a freshwater sponge; tags in brackets are library labels; higher = faster piRNA-guided slicing of the target
# Method in brief: as §1
# [3] = auxiliary factor: 500 nM mouse GTSF1
# [4] = auxiliary factor: none (no GTSF1)
Sequence,"pre-steady-state target cleavage rate [1, 3]","pre-steady-state target cleavage rate [1, 4]",pre-steady-state target cleavage rate [2]
UCCUGCUACAGCAUGCAUAGUUUUUAGUUA,0.114 ± 0.019,0.00396 ± 0.0036,0.00363 ± 0.0018
UCCUGGUACAGCGUUGCAUAGUAUUUAGUUA,0.196 ± 0.027,0.0109 ± 0.0053,0.00749 ± 0.0028
UCCUGGAACACCUUGCAUUGUAUUUAGUUA,0.14 ± 0.018,0.00474 ± 0.0027,0.00411 ± 0.0026
UCCUGCUGACAGCUUGCAUAGUAUUUAGUUA,0.327 ± 0.025,0.00993 ± 0.0029,0.0486 ± 0.013
UCCUGGAUGUGCUUGCAUAGUAUUUAGUUC [g2:g20:cont:t1C],0.12 ± 0.013,0.00589 ± 0.0026,0.0175 ± 0.0048
UCCUGGAUGUCGUUAGCAUAGUAUUUAGUUA,0.0539 ± 0.012,0.00456 ± 0.0029,0.00456 ± 0.0035
UCCUGGAACACGUUGCAUAGUAUUUAGUUA,0.193 ± 0.014,0.01 ± 0.0027,0.0172 ± 0.0053
UCCUGCUACAGCUUGCAUAGUAUUUAGUCA,0.202 ± 0.033,0.00397 ± 0.0022,0.00386 ± 0.0017
UCCUGGAUGAGCUUGACAUAGUAUUUAGUUA,0.0929 ± 0.01,0.00352 ± 0.0026,0.00729 ± 0.0021
UCCUGGAACACCUUGCAAAGUAUUUAGUUA,0.0999 ± 0.015,0.0069 ± 0.0021,0.00814 ± 0.0031
UCCUCCUGACAGCUUGCAUAGUAUUUAGUUA,0.217 ± 0.018,0.00896 ± 0.0026,0.0255 ± 0.008
UCCUGGAACAGCUUGUAUAGUAUUUAGUUA,0.323 ± 0.017,0.00685 ± 0.0022,0.0686 ± 0.013
UCCUGGAUGUCCUUCGCAUAGUAUUUAGUUA,0.0676 ± 0.015,0.00538 ± 0.0022,0.01 ± 0.0052
UCCUGCUACAGACUUGCAUAGUAUUUAGUUA,0.169 ± 0.018,0.00767 ± 0.0021,0.00603 ± 0.0024
UCCUGGUACAGCUUGCUUAGUUUUUAGUUA,0.0347 ± 0.011,0.00709 ± 0.0023,0.00346 ± 0.003
UCCUGGAACAGCUUGCAUAGUAUGUAGUUA,0.206 ± 0.034,0.00343 ± 0.003,0.00302 ± 0.0021
UCCUGGAACUGCUUGCAUAGUUUUUAGUUA,0.0358 ± 0.0071,0.00455 ± 0.0018,0.00498 ± 0.0026
